Bioassay records (PubChem BioAssay)
A selection: hits, their analogues and other compounds. The true share with any hit is near 10%.
NIH3T3 tox: NIH 3T3 cell cytotoxicity | NIH 3T3 viability, CellTiter-Glo ATP luminescence, 48-72 h | Potency, µM (top dose mostly 96.7 µM), without a hit: at the top dose activity change, negative = cytotoxicity, hits mostly inhibitors | hit rate 4.3% among 94,000 | AID 1345082; also: nearly all actives have a fitted effect of over 55% in size
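Cells were seeded at 400 per well, treated with pin-transferred compound, and kept 48 or 72 hr at 37 °C before CellTiter-Glo addition and luminescence imaging of cellular ATP.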
HEK cytotox: HEK 293 cell cytotoxicity. HEK 293 viability, ATP luminescence (CellTiter-Glo), 48-72 h. Potency, µM (top dose mostly 115 µM), without a hit: at the top dose activity change, negative = cytotoxicity, most hits filed as inhibitors. hit rate 6.6% among 94,000; also: nearly all actives have a fitted effect of over 60% in size
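CellTiter-Glo luminescence (cellular ATP) was read after 48 or 72 hr of compound exposure at 37 degree Celsius. Cells were HEK 293 plated at 250 cells/well.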
FLuc inh: inhibitors of firefly (Photinus pyralis) luciferase. P08659. purified P. pyralis luciferase, luminescence, biochemical. Potency, µM (series often up to 115 µM), usual class: inhibitors. hit rate 2.5% among 76,000; also: nearly all actives have a fitted effect of over 65% in size
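Biochemical qHTS: compound (6-point titration) added to 10uM D-luciferin plus 10uM ATP in Tris acetate pH 7.5 buffer with Mg, Tween-20 and BSA, then purified enzyme at 10nM; light output imaged.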
NPR1 antag: antagonists of human natriuretic peptide receptor Npr1; P16066; HEK293 hNpr1 GloSensor cGMP, ANP-stimulated luminescence; Potency, µM (titrated, usually from 46.3 µM), inactives show at the top dose activity change, negative = inhibition, most hits filed as inhibitors; hit rate 1.6% among 76,000; AID 1347048; calls by dose curve; also: nearly all actives have a fitted effect of over 60% in size
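Compound pre-incubated 30 min at room temperature on GloSensor-loaded HEK293 cells stably carrying hNpr1 and the pGS-40F cGMP biosensor. Stimulation uses hNppA at 0.1 nM final; luminescence is taken at baseline and 20 min post-agonist.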
GPT2 inhibitor: inhibitors of human GPT2 alanine aminotransferase | Recombinant GPT2, coupled pyruvate oxidase/HRP Amplex Red fluorescence | Potency, µM (titrated, usually from 57.7 µM), without a hit: at the top dose activity change, negative = inhibition, actives largely listed as inhibitors | hit rate 0.25% among 100,000 | AID 1671188; also: nearly all actives have a fitted effect of over 60% in size
Target sequence (Q8TD30 whole entry, looked up): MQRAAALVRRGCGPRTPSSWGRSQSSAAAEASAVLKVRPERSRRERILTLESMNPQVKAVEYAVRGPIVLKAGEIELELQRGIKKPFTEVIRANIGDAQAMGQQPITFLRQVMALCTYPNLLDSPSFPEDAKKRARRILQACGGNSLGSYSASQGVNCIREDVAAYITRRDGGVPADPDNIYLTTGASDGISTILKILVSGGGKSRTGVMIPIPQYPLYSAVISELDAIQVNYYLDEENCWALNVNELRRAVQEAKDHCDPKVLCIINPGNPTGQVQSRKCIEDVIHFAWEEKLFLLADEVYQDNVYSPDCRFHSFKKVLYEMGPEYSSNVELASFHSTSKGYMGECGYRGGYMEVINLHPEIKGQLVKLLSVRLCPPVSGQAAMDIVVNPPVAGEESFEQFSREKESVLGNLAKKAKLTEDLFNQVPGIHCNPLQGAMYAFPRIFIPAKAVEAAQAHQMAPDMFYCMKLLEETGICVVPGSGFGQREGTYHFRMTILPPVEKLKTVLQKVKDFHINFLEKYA
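Recombinant GPT2 (10ng/uL) with 250uM a-KG and 2mM L-alanine, 30 min at room temperature, in HEPES pH 7.5 buffer. Pyruvate detected by pyruvate oxidase/HRP/Amplex Red fluorescence after 30 min in the dark; AOA (50uM) as positive control.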
Starred values were filed as active, the others as inactive; i = inactive; ? = inconclusive; / = no result shown; [ ] = dose if it differs, or a comment. Unless noted, calls follow the shape of the dose curve; as a rule, active = well fitted curve in the direction sought with a large enough effect; inconclusive = small, poorly fitted or top-dose-only effect, or another doubt; inactive = no such curve, though single readings can be large; an effect the other way counts as inactive or inconclusive. % is scaled to controls: 0 for no effect and ±100 for the full control effect; potency is read from the fitted curve at half-maximal effect.

SMILES	NIH3T3 tox	HEK cytotox	FLuc inh	NPR1 antag	GPT2 inhibitor
O=C(Nc1cccc(Br)c1)N1CCC2(CC1)SCC(=O)N2Cc1ccco1	15.8µM*	28.2µM*	?	?	-2.2%
Cc1ccc(-c2cc3c(ccn3C)c(C(=O)NCCc3cnc[nH]3)n2)cn1	28.2µM*	?	i	4.7%[70.6 µM]	-13.3%[88.5 µM]
O=C(O)C1(Cc2ccccc2F)CCCN(c2ncccn2)C1 (stereo unspecified)	-13.9%	?	i	6.0%	i
Clc1cccc(-c2cnc3n2C[C@H](CNCc2ccccc2)OC3)c1	79.4µM*	?	i	-3.7%[70.6 µM]	-0.9%[88.5 µM]
CC(C)NC(=O)C[C@@H]1c2nc(NC(=O)c3ccc(C(C)(C)C)cc3)sc2C[C@@H]2[C@](C)(CO)[C@H](O)CC[C@]21C	50.1µM*	39.8µM*	?	4.7%	-9.9%
CC(C)CNC(=O)C1CCN(Cc2ccccc2-c2cccnc2)CC1	-36.4%[138 µM]	?	/	/	i
Cc1nn(-c2ccc(F)cc2)c(Oc2cccc(F)c2)c1CCC(=O)N(C)C(C)C	?	50.1µM*	i	-16.8%	1.8%
O=C(NC1CCCN(c2cc(-c3ccccc3)[nH]n2)C1)c1ccc(F)cc1Cl (stereo unspecified)	?	?	?	-19.3%	?
c1ccc2c(c1)COC1(CCNC1)CN2CC1CCCC1 (stereo unspecified)	35.5µM*	50.1µM*	/	/	i
Cc1ccc(C(=O)N[C@H]2C[C@@H](c3nc(Cc4ccccc4)no3)N(C)C2)cc1	-30.4%[174 µM]	?	?	5.5%[70.6 µM]	-12.4%[88.5 µM]
Cc1ccccc1NC(=O)Cn1c(-c2cccc(Cl)c2)nc(C)c(CCO)c1=O	?	?	i	-2.5%	i
COc1ccc(Nc2ncc(-c3ccccc3OC)c3c2OCC3)cn1	?	?	31.6µM*	?	i
COc1ccc(-c2nc(C)nc3c2CN([S+](=O)([O-])c2cccc(C(F)(F)F)c2)CC3)cc1	-19.9%	?	/	/	i
CCOc1ccc(C(=O)N2CCN(c3nnc4ccc(C(F)(F)F)cn34)CC2)cc1	?	i	i	-15.6%	2.5%
O=C(O)COc1ccc(-c2nccc3c2C(=O)N(Cc2ccccc2)CC(COc2ccc(Cl)cc2)O3)cc1 (stereo unspecified)	?	0.4%	50.1µM*	0.3%	-14.1%
CCc1ccccc1CN1CCC2(Cc3ccccc3CNC2=O)C1 (stereo unspecified)	?	79.4µM*	/	/	i
Cn1ccnc1CN1CCOc2cc([S+](=O)([O-])Nc3ccccc3)ccc2C1	-22.7%[138 µM]	112µM*	i	-19.5%[70.6 µM]	0.6%[88.5 µM]
COc1ccccc1-c1cccc(CN2CCC(NC(=O)c3ccccc3C)CC2)c1	?	44.7µM*	/	/	/
Cc1noc2c(NC3CCC(O)CC3)cc(-c3ccc(F)cc3)nc12 (stereo unspecified)	22.4µM*	?	i	3.5%[70.6 µM]	1.2%[88.5 µM]
O=C(NCc1ccccc1)c1ccccc1OC1CN(Cc2ccncc2)C1	?	39.8µM*	i	-5.9%	i
COCCOC1CCN(C(=O)c2sc(C)nc2C)CC1	3.1%	-0.4%	35.5µM*	6.5%	-5.8%
C[S+](=O)([O-])N1Cc2ccccc2CC2(CCCCN2CCc2ccccc2)C1 (stereo unspecified)	?	?	/	/	i
O=C(c1ccc(C2CCCNC2)cc1)N(Cc1ccccn1)C1CCCCC1 (stereo unspecified)	-12.8%	-26.7%	i	-0.5%	i[11.5 µM]
Cc1cc(=O)n(CC(=O)NCc2ccc3c(c2)OCO3)c(N2CCc3ccccc3C2)n1	?	?	i	-3.2%	i
C[C@@H]1O[C@@H](O[C@H]2[C@H](OC(=O)C34CCC(C)(C)CC3C3=CCC5C6(C)CC(O)C(O[C@@H]7O[C@H](CO)[C@@H](O)[C@H](O)[C@H]7O)C(C)(C(=O)O)C6CCC5(C)C3(CO)CC4)O[C@H](C)[C@H](O)[C@@H]2O)[C@H](O)[C@H](O)[C@H]1O[C@@H]1OC[C@@H](O)[C@H](O)[C@H]1O (stereo partly specified)	/	/	/	/	i
SMILES	NIH3T3 tox	HEK cytotox	FLuc inh	NPR1 antag	GPT2 inhibitor
CCCC1=Nc2cc(C(=O)NCCc3ccc(OC)c(OC)c3)ccc2Sc2ccc(C)cc21	?	?	i	-11.5%	i
CSc1ccc(-c2cccc(C(=O)NCC(=O)NCc3ccc4c(c3)OCO4)c2)cc1	-33.8%	?	/	/	i
CCc1[nH]c2c(CNC(=O)C(C)O)cc(C)cc2c1C (stereo unspecified)	-15.7%	-17.3%	i	-8.1%	-4.6%
CCOc1ccc(C(=O)NCCn2ccn3nc(-c4cc(C)ccc4C)cc3c2=O)cc1	-25.2%	?	i	2.4%	3.9%
COCCN1Cc2ccc(NCc3ccccc3)nc2C(C)(C(=O)Nc2ccccc2)C1 (stereo unspecified)	?	50.1µM*	i	-14.0%[70.6 µM]	-9.7%[88.5 µM]
COCCOc1ccc2c(n1)CCN(C(=O)c1cccc(OC)c1)C2	-22.6%	-16.1%	i	-0.2%	i
O=C(NC[C@H]1Cn2c(-c3ccc(Cl)cc3)cnc2CO1)Nc1ccccc1	?	63.1µM*	i	?	i
Cc1noc(C)c1[S+](=O)([O-])N1CCCC(C(=O)N2CCC(c3nc4ccncc4[nH]3)C2)C1 (stereo unspecified)	-13.3%	-15.3%	/	/	i
Cc1cc(C)cc(-c2ccc(CN3CCCC(NC(=O)c4ccccc4F)C3)cc2)c1 (stereo unspecified)	?	79.4µM*	/	/	i
COC(=O)c1cccc(C(=O)N[C@H]2CO[C@H]3[C@@H]2OC[C@H]3OC(=O)Nc2ccc(Oc3ccccc3)cc2)c1	-8.5%	10µM*	i	-19.6%	-2.9%
O=C(Nc1cccc(C(F)(F)F)c1)O[C@@H]1CO[C@H]2[C@@H]1OC[C@@H]2n1nnnc1-c1ccccc1	-26.7%	-15.8%	i	-20.3%	-12.2%
Cc1ccc(NC(=O)c2cc3c(s2)CN(C2CC2)C3)cc1	?	?	8.91µM*	-30.1%	i
COCCNc1ncccc1-c1noc([C@@H]2CCCN2Cc2cccc(C#N)c2)n1	?	70.8µM*	i	-1.9%[70.6 µM]	-5.0%[88.5 µM]
COc1ccc(-c2cnc3n[nH]c(-c4ccccc4)c3n2)cc1	79.4µM*	89.1µM*	i	-1.4%[70.6 µM]	-0.9%[88.5 µM]
O=C(Nc1ccc(F)cc1)c1ccn2nccc2c1	-25.8%[138 µM]	?	50.1µM*	-9.4%[70.6 µM]	-5.1%[88.5 µM]
